Measured values as given in the supplement of paper PMC11732987, “Enantioselective OTUD7B fragment discovery through chemoproteomics screening and high-throughput optimisation” (Communications Chemistry, 2025).
A number with no mark means an inactive call.

Tests used:
Experiment in all cases: log2 ratio of Biotin-Ahx-Ub-VS probe labelling (fragment/DMSO); higher = less target engagement (more negative = stronger competition), active = hit call of the paper (q ≤ 0.05, log2 ratio ≤ -1)
Conditions in all cases: compound concentration: 200 uM; treatment time: 3 h
UniProt O00507 = molecular target: UniProt O00507
Chain of UniProt O00507 (O00507 whole entry, the tested form may be a part): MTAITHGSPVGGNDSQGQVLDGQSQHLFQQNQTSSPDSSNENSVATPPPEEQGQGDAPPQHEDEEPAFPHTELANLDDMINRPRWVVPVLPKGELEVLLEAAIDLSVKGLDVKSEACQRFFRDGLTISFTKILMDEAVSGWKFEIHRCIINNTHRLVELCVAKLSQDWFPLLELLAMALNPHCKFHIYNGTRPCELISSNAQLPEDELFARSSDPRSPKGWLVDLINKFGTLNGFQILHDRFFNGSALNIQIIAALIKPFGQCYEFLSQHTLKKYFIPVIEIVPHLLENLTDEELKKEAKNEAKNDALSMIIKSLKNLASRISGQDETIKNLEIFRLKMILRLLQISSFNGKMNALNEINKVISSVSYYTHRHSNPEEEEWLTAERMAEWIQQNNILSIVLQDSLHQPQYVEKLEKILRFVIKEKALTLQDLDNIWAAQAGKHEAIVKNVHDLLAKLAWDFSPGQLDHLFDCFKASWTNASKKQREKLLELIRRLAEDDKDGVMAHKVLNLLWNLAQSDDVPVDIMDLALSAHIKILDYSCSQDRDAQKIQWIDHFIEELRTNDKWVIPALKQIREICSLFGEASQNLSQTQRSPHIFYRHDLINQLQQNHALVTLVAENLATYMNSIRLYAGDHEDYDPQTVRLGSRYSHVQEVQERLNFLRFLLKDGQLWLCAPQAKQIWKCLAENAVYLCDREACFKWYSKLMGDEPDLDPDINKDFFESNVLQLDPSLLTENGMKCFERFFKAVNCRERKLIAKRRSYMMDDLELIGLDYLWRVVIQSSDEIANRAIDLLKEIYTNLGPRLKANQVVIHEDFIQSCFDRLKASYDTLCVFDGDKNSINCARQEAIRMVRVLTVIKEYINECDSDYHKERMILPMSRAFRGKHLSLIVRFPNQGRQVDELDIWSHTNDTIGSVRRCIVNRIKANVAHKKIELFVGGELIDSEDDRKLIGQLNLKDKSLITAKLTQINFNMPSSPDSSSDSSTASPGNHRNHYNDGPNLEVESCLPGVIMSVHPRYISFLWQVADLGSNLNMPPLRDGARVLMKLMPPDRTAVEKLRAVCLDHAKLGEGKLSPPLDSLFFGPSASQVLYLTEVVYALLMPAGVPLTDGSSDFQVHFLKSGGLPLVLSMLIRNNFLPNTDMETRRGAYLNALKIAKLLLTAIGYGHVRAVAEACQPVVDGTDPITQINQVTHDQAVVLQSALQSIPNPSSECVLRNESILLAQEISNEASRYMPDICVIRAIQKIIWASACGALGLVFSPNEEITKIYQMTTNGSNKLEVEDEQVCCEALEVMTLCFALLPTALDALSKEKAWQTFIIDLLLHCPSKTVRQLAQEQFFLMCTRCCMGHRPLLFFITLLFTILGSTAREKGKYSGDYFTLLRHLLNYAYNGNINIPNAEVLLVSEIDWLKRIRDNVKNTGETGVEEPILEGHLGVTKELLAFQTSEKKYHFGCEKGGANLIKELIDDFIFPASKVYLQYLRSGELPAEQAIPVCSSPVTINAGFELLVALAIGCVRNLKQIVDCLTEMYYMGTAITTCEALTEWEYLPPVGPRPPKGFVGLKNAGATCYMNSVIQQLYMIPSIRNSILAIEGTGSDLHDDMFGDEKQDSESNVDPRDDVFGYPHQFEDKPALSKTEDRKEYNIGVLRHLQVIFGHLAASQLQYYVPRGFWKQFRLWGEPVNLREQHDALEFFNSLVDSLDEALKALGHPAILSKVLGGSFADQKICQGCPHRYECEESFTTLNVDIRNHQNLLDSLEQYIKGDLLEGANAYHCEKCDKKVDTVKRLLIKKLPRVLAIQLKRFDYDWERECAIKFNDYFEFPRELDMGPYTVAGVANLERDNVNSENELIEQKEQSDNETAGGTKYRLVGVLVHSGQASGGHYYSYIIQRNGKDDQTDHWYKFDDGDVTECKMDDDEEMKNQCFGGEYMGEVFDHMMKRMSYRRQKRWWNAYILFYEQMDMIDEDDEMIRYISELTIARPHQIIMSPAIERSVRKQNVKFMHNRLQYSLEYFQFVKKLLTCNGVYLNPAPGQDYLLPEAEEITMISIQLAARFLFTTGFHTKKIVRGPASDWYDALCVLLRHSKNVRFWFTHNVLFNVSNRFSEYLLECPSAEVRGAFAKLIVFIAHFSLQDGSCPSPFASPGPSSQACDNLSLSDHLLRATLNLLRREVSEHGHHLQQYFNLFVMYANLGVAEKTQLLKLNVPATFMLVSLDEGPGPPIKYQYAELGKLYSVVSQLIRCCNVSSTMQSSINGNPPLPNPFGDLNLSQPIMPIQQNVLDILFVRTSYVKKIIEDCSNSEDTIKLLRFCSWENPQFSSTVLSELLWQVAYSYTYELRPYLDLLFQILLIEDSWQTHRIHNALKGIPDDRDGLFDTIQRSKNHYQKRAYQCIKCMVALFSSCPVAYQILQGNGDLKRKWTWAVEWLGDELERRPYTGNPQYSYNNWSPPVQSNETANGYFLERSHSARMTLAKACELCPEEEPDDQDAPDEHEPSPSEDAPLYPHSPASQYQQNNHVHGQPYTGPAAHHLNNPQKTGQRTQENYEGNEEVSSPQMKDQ
How it was run: (§1)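 Labelled DUBs were enriched with NeutrAvidin, digested with LysC and trypsin, and run by diaPASEF LC-MS/MS. The labelling used Biotin-Ahx-Ub-VS at 0.5 µM final for 1 h on HEK293T lysate (495 µg per sample) previously treated in triplicate with fragment at 200 µM or vehicle for 3 h. Values are average log2 fragment/vehicle ratios by unpaired t-test on global-median-normalised Spectronaut quantities of proteins with ≥2 unique peptides.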

UniProt P51784 = molecular target: UniProt P51784
Chain of UniProt P51784 (P51784 whole entry): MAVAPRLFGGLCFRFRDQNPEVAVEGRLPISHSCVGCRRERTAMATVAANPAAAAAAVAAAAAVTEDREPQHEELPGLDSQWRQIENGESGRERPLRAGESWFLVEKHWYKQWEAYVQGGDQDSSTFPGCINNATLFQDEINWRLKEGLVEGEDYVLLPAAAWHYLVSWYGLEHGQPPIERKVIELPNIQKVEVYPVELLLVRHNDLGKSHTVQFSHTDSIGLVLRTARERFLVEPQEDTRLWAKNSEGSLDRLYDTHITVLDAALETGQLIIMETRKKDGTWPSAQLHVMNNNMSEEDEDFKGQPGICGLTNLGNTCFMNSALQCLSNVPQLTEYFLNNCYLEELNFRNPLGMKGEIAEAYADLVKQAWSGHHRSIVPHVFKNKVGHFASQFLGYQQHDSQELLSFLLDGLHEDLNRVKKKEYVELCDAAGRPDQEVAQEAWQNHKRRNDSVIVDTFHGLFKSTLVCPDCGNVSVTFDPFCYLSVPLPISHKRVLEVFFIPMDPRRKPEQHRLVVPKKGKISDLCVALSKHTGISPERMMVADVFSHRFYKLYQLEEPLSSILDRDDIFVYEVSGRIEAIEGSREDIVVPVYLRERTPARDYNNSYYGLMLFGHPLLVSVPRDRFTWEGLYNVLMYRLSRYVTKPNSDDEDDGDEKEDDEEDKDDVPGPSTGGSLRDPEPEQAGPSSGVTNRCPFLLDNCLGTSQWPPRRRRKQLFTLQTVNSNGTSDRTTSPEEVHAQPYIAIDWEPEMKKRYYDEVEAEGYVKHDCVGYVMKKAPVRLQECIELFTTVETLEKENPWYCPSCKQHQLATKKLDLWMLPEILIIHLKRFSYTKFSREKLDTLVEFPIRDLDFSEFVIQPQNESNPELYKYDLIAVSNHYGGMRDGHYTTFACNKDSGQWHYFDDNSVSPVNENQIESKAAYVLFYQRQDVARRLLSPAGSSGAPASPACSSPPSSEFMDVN
How it was run: as §1

UniProt Q5T2D3 = molecular target: T1, UniProt Q5T2D3
T1 sequence (whole entry): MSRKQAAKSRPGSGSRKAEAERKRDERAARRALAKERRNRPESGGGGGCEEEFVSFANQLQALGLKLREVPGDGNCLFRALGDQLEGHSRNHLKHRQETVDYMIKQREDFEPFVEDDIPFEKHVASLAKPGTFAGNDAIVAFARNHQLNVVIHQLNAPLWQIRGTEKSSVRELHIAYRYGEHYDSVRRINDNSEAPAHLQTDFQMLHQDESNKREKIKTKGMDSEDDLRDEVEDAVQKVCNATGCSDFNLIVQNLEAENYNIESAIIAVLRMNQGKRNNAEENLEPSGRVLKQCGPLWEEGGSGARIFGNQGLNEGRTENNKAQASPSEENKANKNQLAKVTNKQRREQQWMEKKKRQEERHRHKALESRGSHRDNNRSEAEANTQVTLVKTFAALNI
How it was run: as §1

UniProt Q8TE49 = molecular target: T2, UniProt Q8TE49
T2 sequence (whole entry): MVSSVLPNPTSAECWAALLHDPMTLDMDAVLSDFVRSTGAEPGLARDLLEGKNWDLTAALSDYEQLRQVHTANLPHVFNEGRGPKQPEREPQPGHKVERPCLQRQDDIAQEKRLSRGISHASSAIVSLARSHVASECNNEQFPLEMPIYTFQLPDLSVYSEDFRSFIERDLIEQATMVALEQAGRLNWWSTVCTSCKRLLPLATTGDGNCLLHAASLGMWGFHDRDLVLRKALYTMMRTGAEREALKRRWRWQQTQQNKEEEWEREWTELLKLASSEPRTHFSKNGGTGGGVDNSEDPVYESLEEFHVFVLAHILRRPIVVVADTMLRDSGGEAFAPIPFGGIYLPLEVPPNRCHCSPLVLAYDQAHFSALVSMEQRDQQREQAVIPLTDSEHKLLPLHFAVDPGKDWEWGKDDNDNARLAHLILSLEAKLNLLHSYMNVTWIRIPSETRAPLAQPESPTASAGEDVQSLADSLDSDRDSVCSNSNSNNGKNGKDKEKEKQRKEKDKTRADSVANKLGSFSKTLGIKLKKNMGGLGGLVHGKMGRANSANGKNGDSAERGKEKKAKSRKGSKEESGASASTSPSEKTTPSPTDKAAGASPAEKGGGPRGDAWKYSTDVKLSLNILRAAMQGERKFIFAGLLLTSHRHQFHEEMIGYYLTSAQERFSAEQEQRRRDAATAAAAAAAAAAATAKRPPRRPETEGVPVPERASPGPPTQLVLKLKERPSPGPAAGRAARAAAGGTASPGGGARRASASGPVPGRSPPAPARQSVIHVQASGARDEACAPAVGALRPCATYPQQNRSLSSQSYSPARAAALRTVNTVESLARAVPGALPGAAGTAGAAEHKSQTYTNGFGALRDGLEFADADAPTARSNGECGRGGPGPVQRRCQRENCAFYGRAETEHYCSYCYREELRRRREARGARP
How it was run: as §1

UniProt Q9P2H5 = molecular target: T3, UniProt Q9P2H5
T3 sequence (whole entry): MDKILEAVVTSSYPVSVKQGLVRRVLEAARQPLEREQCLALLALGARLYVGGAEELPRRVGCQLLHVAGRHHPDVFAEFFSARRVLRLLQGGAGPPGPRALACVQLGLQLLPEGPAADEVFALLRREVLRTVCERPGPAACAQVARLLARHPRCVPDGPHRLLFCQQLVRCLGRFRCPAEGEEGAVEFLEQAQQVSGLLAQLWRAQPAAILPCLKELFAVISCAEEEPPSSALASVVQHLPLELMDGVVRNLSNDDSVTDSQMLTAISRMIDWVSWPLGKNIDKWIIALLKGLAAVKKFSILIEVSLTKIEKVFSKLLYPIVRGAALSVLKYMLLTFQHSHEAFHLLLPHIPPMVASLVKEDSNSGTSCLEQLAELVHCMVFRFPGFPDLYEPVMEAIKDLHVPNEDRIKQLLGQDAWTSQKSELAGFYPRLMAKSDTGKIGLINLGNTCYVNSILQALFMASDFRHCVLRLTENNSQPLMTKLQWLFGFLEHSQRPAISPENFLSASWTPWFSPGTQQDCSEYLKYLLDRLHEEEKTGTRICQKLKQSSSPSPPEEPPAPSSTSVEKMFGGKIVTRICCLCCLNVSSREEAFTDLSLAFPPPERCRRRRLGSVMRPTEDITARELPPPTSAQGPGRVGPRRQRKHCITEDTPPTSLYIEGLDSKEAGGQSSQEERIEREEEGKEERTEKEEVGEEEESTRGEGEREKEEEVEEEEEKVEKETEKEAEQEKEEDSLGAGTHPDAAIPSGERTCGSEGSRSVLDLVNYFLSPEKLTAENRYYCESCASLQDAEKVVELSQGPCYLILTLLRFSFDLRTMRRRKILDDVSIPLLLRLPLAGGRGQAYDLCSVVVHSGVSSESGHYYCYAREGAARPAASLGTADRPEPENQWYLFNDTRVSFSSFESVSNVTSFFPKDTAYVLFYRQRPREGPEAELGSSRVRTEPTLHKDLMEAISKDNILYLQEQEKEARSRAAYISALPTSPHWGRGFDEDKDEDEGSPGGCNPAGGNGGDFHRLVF
How it was run: as §1

UniProt Q9UGI0 = molecular target: T4, UniProt Q9UGI0
T4 sequence (whole entry): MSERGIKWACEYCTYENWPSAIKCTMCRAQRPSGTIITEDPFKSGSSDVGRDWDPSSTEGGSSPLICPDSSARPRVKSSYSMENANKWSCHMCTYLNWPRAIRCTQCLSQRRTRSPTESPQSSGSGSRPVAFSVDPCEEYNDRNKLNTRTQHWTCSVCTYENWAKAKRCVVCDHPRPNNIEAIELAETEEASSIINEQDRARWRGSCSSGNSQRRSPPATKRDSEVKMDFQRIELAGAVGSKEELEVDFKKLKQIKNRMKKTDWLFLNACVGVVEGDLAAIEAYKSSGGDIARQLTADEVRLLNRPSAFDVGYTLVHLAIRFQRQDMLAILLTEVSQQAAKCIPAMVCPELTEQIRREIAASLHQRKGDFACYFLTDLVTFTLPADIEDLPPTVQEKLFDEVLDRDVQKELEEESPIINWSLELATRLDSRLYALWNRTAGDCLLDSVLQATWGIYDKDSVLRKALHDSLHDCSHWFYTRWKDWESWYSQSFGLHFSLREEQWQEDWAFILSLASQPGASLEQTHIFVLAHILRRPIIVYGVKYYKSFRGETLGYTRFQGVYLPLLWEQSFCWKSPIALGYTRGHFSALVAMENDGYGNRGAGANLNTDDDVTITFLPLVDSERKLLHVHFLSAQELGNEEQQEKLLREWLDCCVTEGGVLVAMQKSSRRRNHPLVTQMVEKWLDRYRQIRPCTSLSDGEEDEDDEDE
How it was run: as §1

YOD1 = molecular target: T5, YOD1 (UniProt Q5VVQ6)
T5 sequence (whole entry): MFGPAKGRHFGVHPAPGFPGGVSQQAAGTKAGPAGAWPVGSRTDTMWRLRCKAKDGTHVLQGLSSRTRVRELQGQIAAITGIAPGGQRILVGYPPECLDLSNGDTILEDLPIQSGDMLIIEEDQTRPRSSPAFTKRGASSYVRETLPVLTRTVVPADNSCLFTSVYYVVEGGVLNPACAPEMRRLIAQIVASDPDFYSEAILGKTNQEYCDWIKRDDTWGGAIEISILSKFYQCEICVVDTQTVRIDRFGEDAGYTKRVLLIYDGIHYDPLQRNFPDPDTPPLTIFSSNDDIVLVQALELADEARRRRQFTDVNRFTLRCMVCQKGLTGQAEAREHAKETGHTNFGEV
How it was run: as §1

Cc1noc(N2CCN(C(=O)CCl)CC2)n1.Cl
log2 ratio of Biotin-Ahx-Ub-VS probe labelling (UniProt O00507): 0.416
log2 ratio of Biotin-Ahx-Ub-VS probe labelling (UniProt P51784): 0.139
log2 ratio of Biotin-Ahx-Ub-VS probe labelling (UniProt Q5T2D3): -0.466
log2 ratio of Biotin-Ahx-Ub-VS probe labelling (UniProt Q8TE49): -0.674
log2 ratio of Biotin-Ahx-Ub-VS probe labelling (UniProt Q9P2H5): -0.642
log2 ratio of Biotin-Ahx-Ub-VS probe labelling (UniProt Q9UGI0): -0.369
log2 ratio of Biotin-Ahx-Ub-VS probe labelling (YOD1): 0.313

Cc1ncc2c(n1)CCN(C(=O)CCl)C2
log2 ratio of Biotin-Ahx-Ub-VS probe labelling (UniProt O00507): 0.136
log2 ratio of Biotin-Ahx-Ub-VS probe labelling (UniProt P51784): 0.000874
log2 ratio of Biotin-Ahx-Ub-VS probe labelling (UniProt Q5T2D3): -0.239
log2 ratio of Biotin-Ahx-Ub-VS probe labelling (UniProt Q8TE49): -0.624
log2 ratio of Biotin-Ahx-Ub-VS probe labelling (UniProt Q9P2H5): -0.422
log2 ratio of Biotin-Ahx-Ub-VS probe labelling (UniProt Q9UGI0): -0.458
log2 ratio of Biotin-Ahx-Ub-VS probe labelling (YOD1): 0.165

Cc1cccnc1NC(=O)C1CCN(C(=O)CCl)CC1.Cl
log2 ratio of Biotin-Ahx-Ub-VS probe labelling (UniProt O00507): -0.282
log2 ratio of Biotin-Ahx-Ub-VS probe labelling (UniProt P51784): -0.0141
log2 ratio of Biotin-Ahx-Ub-VS probe labelling (UniProt Q5T2D3): -0.408
log2 ratio of Biotin-Ahx-Ub-VS probe labelling (UniProt Q8TE49): -0.254
log2 ratio of Biotin-Ahx-Ub-VS probe labelling (UniProt Q9P2H5): -0.348
log2 ratio of Biotin-Ahx-Ub-VS probe labelling (UniProt Q9UGI0): -0.465
log2 ratio of Biotin-Ahx-Ub-VS probe labelling (YOD1): -0.214

COCC1C=CCCN1C(=O)CCl (stereo not given)
log2 ratio of Biotin-Ahx-Ub-VS probe labelling (UniProt O00507): -0.284
log2 ratio of Biotin-Ahx-Ub-VS probe labelling (UniProt P51784): -0.0747
log2 ratio of Biotin-Ahx-Ub-VS probe labelling (UniProt Q5T2D3): -0.118
log2 ratio of Biotin-Ahx-Ub-VS probe labelling (UniProt Q8TE49): -0.259
log2 ratio of Biotin-Ahx-Ub-VS probe labelling (UniProt Q9P2H5): -0.0309
log2 ratio of Biotin-Ahx-Ub-VS probe labelling (UniProt Q9UGI0): -1.01 (active)
log2 ratio of Biotin-Ahx-Ub-VS probe labelling (YOD1): -0.0106

Cc1cccc(NC(=O)CCl)c1C
log2 ratio of Biotin-Ahx-Ub-VS probe labelling (UniProt O00507): -0.281
log2 ratio of Biotin-Ahx-Ub-VS probe labelling (UniProt P51784): -0.431
log2 ratio of Biotin-Ahx-Ub-VS probe labelling (UniProt Q5T2D3): -0.156
log2 ratio of Biotin-Ahx-Ub-VS probe labelling (UniProt Q8TE49): -0.703
log2 ratio of Biotin-Ahx-Ub-VS probe labelling (UniProt Q9P2H5): -0.325
log2 ratio of Biotin-Ahx-Ub-VS probe labelling (UniProt Q9UGI0): -0.414
log2 ratio of Biotin-Ahx-Ub-VS probe labelling (YOD1): -0.291
